# In PubChem BioAssay AID488969 (Vanderbilt High Throughput Screening Facility, 2010):
# The full ranking holds about 110,000 compounds; the median of “z-score” is about -0.1, and the highest 2% start at about 2. Many of the other results were omitted from the sample, so the highest values are more common in it than they were. Activity calls are given as the source filed them.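 How the source made its calls: active means z-score in the third read window above 3 or below -3; inactive means the rest.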
# Target: Metabotropic glutamate receptor 8 (Rattus norvegicus) (UniProt P70579)
# Sequence (P70579 whole entry, looked up): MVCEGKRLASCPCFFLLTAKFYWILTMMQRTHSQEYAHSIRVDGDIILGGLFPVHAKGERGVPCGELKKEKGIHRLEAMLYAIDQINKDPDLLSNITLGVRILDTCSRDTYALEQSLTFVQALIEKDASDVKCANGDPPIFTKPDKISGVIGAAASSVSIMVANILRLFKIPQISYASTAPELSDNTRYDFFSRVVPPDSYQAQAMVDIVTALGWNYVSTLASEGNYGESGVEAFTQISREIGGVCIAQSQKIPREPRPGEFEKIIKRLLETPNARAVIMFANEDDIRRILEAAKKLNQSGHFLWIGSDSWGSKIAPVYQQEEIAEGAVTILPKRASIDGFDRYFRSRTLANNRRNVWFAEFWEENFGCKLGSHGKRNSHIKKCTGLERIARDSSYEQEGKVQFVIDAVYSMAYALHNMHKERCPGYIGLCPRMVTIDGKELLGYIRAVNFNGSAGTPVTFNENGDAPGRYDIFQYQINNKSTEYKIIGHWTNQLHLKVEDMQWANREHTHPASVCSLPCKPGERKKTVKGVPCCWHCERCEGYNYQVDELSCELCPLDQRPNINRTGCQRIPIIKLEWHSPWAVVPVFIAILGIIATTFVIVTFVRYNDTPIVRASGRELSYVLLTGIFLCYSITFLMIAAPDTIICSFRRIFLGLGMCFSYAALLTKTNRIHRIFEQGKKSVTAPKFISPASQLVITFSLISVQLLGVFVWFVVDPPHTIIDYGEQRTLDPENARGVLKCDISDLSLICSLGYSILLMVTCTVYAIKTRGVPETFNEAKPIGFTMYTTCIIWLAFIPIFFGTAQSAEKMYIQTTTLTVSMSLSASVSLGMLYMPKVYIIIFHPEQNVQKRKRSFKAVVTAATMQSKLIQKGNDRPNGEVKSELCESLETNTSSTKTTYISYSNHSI
# Assay: rat mGluR8 modulators via GIRK flux, primary screen, cell-based, thallium flux, HTS (AID 488969)
# Conditions: HEK293 rat mGluR8, GIRK (G protein-gated inwardly rectifying potassium channel) thallium flux, FluoZin2; at 10 µM; stronger effect = higher value; submaximal glutamate (EC20) added with thallium
row,SMILES,z-score
1,C=CCNC(=S)N/N=C(\C)c1ccc(OC)cc1,2.03
2,CCC(=O)Oc1ccc(C(=O)Nc2cccc(C(=O)c3ccccc3)c2)cc1,0.022
3,CN(NC(=O)Nc1ccc(Cl)cc1)c1ncc(C(F)(F)F)cc1Cl,0.137
4,O=C(O)C1C2C=CC(O2)C1C(=O)Nc1ccc(S(=O)(=O)N2CCc3ccccc32)cc1 (configuration not stated),-0.0204
5,Cc1cc(C(=O)COC(=O)Cc2n[nH]c(=O)c3ccccc23)c(C)n1-c1cccc(C(F)(F)F)c1,-1.01
6,Cc1csc(SCC(=O)Nc2nc3ccccc3s2)n1,3.3 (active)
7,CN1CCN(S(=O)(=O)c2cccc(S(=O)(=O)c3cccc(S(=O)(=O)N4CCN(C)CC4)c3)c2)CC1,14 (active)
8,O=C(c1cc2cc(Br)ccc2oc1=O)N1CCCC1,0.0138
9,O=C(CCCn1c(=S)[nH]c2ccccc2c1=O)N1CCCCC1,1.44
10,CC1CCN(CCCOc2ccc(OCc3ccccc3)cc2)CC1,0.441
11,Cc1cccc(-n2c(-c3csc(C(C)C)c3)n[nH]c2=S)c1,2.87
12,Cc1[nH]n(-c2ccccc2)c(=O)c1N=Nc1cccc(S(=O)(=O)N2CCOCC2)c1,0.327
13,Cc1ccc(S(=O)(=O)Nc2nc3ccccc3s2)cc1,-0.644
14,CCNC(=S)N/N=C(\C)c1ccc(N2CCOCC2)cc1,0.245
15,O=C(Cn1cc([N+](=O)[O-])cn1)N1CCc2ccccc21,0.0712
16,C/C(CC(=O)Nc1cccc2c1CCCC2)=N\NC(=O)c1cccc2ccccc12,-0.483
17,CCOC(=O)CSc1cc(CS(=O)(=O)c2ccccc2)nc(-c2ccccc2)n1,-0.223
18,CSc1nc(Sc2ccccc2)c2ccccc2n1,4.56 (active)
19,Cc1ccc(C(=O)Nc2cccnc2)cc1S(=O)(=O)N1CCOCC1,0.265
20,O=C1/C(=C\c2ccccn2)SC(=S)N1Nc1ncc(C(F)(F)F)cc1Cl,3.17 (active)
21,O=C(CSc1nc(-c2ccc(F)cc2)cs1)N1CCOCC1,3.29 (active)
22,CCc1ccccc1N(CC(=O)N/N=C/c1ccc(OC(=O)OC)c(OC)c1)S(C)(=O)=O,-0.214

row,SMILES,z-score
1,COc1ccc(C(=O)NC(=S)Nc2nc(C)c(C(=O)N(C)C)s2)cc1,-0.0547
2,COc1cc(Cl)c(C)cc1NC(=O)CSC,0.0277
3,CCC(=O)NC(=S)Nc1ccc(NC(=O)COc2ccc(Cl)cc2Cl)cc1,-0.124
4,O=C(CN1C(=O)/C(=C\c2cccc(F)c2)Oc2ccccc21)N1CCN(c2ccccn2)CC1,0.117
5,CCOC(=O)Cc1csc(NC(=O)CC)n1,1.77
6,CC(C)Cc1nc2oc3c(NCCCN4CCOCC4)ncnc3c2c2c1CCC2,0.0144
7,CCN(CC)CC(O)COCCC12CC3CC(CC(C3)C1)C2 (configuration not stated),3.04 (active)
8,CSc1nc2ccccc2cc1/C=C(\C#N)c1cccc(Cl)c1,0.938
9,COCCN(CCOC)C(=O)CC(=O)N(CCOC)CCOC,0.0459
10,CCC(C)(C)C1CCC(=NNC(=O)c2ccoc2C)CC1 (configuration not stated),-0.259
11,C=CCn1c(SCC(=O)c2[nH]c(C)c(C(=O)OCC)c2C)nc2scc(-c3ccc(OC)c(OC)c3)c2c1=O,-0.123
12,O=C(NC(=S)NCCN1CCOCC1)c1ccc(Cl)cc1Cl,0.241
13,CC(=O)c1cccc(NC(=S)NC(=O)c2ccc(Cl)cc2)c1,-0.258
14,COc1cc(NC(=O)c2ccc(COCC(F)(F)F)o2)cc(OC)c1OC,2.1
15,CCCN1CCC(NC(=O)Nc2ccc(F)cc2F)CC1,2.81
16,CC(=O)N1c2ccccc2C(C)(c2ccccc2)CC1(C)C (configuration not stated),-0.236
17,COc1ccc(C(=O)NN2C(=O)C3CCC(C)(C2=O)C3(C)C)cc1 (configuration not stated),-0.0665
18,O=C(CCC(=O)OCC(=O)c1ccc(Cl)cc1Cl)Nc1cccc2cccnc12,0.0344
19,CCOC(=O)Cn1c(=O)oc2cc(S(=O)(=O)NCCc3ccc(C)cc3)ccc21,-0.171
20,COc1cccc(C(=O)Nc2ccccc2N2CCOCC2)c1,0.0601
21,CN=c1scc(C)n1/N=C/c1ccc(O)cc1O,0.0453
22,Cc1cc2n(n1)C(c1cn(-c3ccccc3)nc1C)Nc1ccccc1-2 (configuration not stated),-2.98

row,SMILES,z-score
1,CC1(C)CC(=O)c2sc(NC(=O)CN3C(=O)CCC3=O)nc2C1,2.59
2,N#Cc1nc(-c2ccccc2F)oc1N1CCCC1,-0.139
3,CCCCC1=C([O-])C2N=CC=CC2=[N+](c2ccccn2)C1=O (configuration not stated),-0.104
4,CCc1c(C)nc(SCC(=O)N2CCc3ccccc32)[nH]c1=O,4.54 (active)
5,CCOc1ccc(N(CC(=O)N2CC=C(c3ccccc3)CC2)S(=O)(=O)c2c(C)noc2C)cc1,-0.285
6,CCCCC(=O)Nc1ccc(C(=O)NNC(=S)NC(=O)c2cccs2)cc1,0.439
7,Cn1c(=O)c2c(ncn2CC(=O)N/N=C/c2ccco2)n(C)c1=O,1.59
8,CCc1nnc2sc(-c3cc(-c4ccccc4)nc4ccccc34)nn12,-0.507
9,CC1CCCCN1C(=O)NC12CC3CC(CC(C3)C1)C2 (configuration not stated),-0.518
10,CCn1c(SCc2ccc(C#N)cc2)nnc1-c1cccc(Cl)c1,-0.177
11,COc1ccc(OCC(O)CN(C2CCCCC2)C2CCCCC2)cc1 (configuration not stated),0.744
12,CC(C)(CNC(=O)/C=C/c1ccc(F)cc1)CNC(=O)/C=C/c1ccc(F)cc1,-0.186
13,Cc1cc(Nc2ccccc2)n(-c2ccccc2)n1,0.00239
14,CCCN(CC1CC1)C(=S)Nc1ccc(Oc2ccccc2)cc1,3.7 (active)
15,COc1ccc(OC)c(Nc2ccc(Nc3cc(OC)ccc3OC)nn2)c1,-0.125
16,O=C(Nc1ccccc1N1CCOCC1)C1CCN(S(=O)(=O)c2cccc(C(F)(F)F)c2)CC1,-0.294
17,COCCNC(=O)C(=O)N/N=C/c1ccccc1C(F)(F)F,-0.508
18,COCCCn1c(SCC(=O)N2CCc3ccccc32)nnc1-c1ccco1,-0.129
19,O=C(CSc1nc2ccccc2[nH]1)NC1CCCc2ccccc21 (configuration not stated),2.41
20,CC1(C)CC(=O)c2cnc(NC(=O)CCc3ccccc3)nc2C1,-0.267
21,CCCCn1c(SCC(=O)Nc2ccc(OC)cc2)nc2ccc(N3CCOCC3)cc2c1=O,4.35 (active)
22,CCc1ccc(-c2nc(CN3CCC(C(=O)N4CCN(c5ccccc5)CC4)CC3)c(C)o2)cc1,2.2

row,SMILES,z-score
1,O=C(N/N=C/c1ccc(-c2ccccc2[N+](=O)[O-])o1)c1cncc(Br)c1,-1.68
2,S=C(c1ccccc1)N1CCCc2ccccc21,-0.863
3,Cc1ccc(S(=O)(=O)NCC(C)NS(C)(=O)=O)cc1 (configuration not stated),-0.186
4,CCn1c(=O)c(-c2ccccc2)c(O)c2ccccc21,1.28
5,Cc1nn(C)c(C)c1S(=O)(=O)N(CC(=O)NCCCOC(C)C)c1ccc(C(C)C)cc1,-0.0899
6,O=C(O)CCSc1nc2ccccc2n1CCOc1ccccc1,0.105
7,Cc1cc(O)c2c(-c3ccccc3)cc(=O)oc2c1,2.16
8,CCC(C(=O)OCC(=O)Nc1ccc(Cl)c(S(=O)(=O)N(C)C)c1)c1ccccc1 (configuration not stated),-2.23
9,Cc1cc2cc(C)c3nnc(SCC(=O)N4CCc5ccccc54)n3c2cc1C,-0.31
10,Cc1ccc(NC(=O)c2ccc3c(c2)N(CC(=O)N2CCCCC2)C(=O)C(C)(C)O3)cc1,-0.4
11,O=C1NC(=O)[C@@H]2C3c4ccccc4C=CN3[C@H](C(=O)c3cccs3)[C@H]12 (some centres not stated),-0.687
12,N#CCSc1nnc(-c2ccccc2O)n1Cc1ccccc1,-0.264
13,COc1ccc2ncc(S(=O)(=O)c3ccccc3)c(N3CCC4(CC3)OCCO4)c2c1,-0.776
14,C1=C(CCNCC2CC2)CCCC1,0.204
15,O=[N+]([O-])c1ccc(COc2cccc(CNc3ccc(Br)cc3)c2)cc1,0.133
16,CC(C)c1[nH]nc2c1C(c1cccc(OC(=O)N3CCOCC3)c1)C(C#N)=C(N)O2 (configuration not stated),-1.23
17,CCOc1cc(C2C(C#N)=C(N)Oc3n[nH]c(C)c32)ccc1OCCN1CCOCC1 (configuration not stated),-0.102
18,O=C(Nc1ccccc1)c1ccc(OC(=O)c2cc3ccccc3o2)cc1,-0.284
19,O=C(CNC1CCCCCC1)Nc1ccc(N2CCCC2)cc1,2.66
20,CCC(=O)NCCn1c(C)cc2ccccc21,0.729
21,CCN(CC)S(=O)(=O)c1ccc(NC(=O)C2CCCO2)cc1 (configuration not stated),-0.205
22,CC1(C)CC(=O)C2=C(C1)Nc1cc3c(cc1C2c1ccc2c(c1)OCO2)OCO3 (configuration not stated),-0.639

row,SMILES,z-score
1,COc1ccc(S(=O)(=O)CCC(=O)NCCc2cccc(C)c2)cc1,0.00176
2,S=c1[nH]nc(CSc2nc3ccccc3s2)n1C1CCCCC1,14.9 (active)
3,COc1ccc(-c2cn3c(C)c(C(=O)N4CCN(c5ccc(F)cc5)CC4)sc3n2)cc1,0.116
4,C/C(=N\NC(=O)c1csc(C)c1C)c1ccco1,0.816
5,S=C1NC(c2ccccc2)=NCN1c1ccc(Cl)cc1,3.19 (active)
6,Cc1cccc(C(=O)NNC(=O)c2ccc(-c3ccccc3)cc2)c1,0.252
7,C/C(=N\Nc1cc(-c2ccccc2)nc(-c2ccc(Br)cc2)n1)c1cccc(N)c1,-0.0597
8,CC1CCCC(NC(=S)NC(=O)c2ccccc2Br)C1C (configuration not stated),2.91
9,O=C1CCCN1CN(C(=O)c1ccc2c(c1)OCO2)c1cccc(Cl)c1,-0.21
10,COc1ccccc1/C=C1\NC(=S)N(CC2CCCO2)C1=O (configuration not stated),0.246
11,O=C1c2ccccc2C(O)N1c1ccc(Cl)cc1 (configuration not stated),-0.698
12,Cc1ccc(S(=O)(=O)NCc2c(-c3ccccc3)c3cc(Cl)ccc3[nH]c2=O)cc1,-0.178
13,O=C(CSCc1cnn(-c2ccccc2)c1-n1cccc1)NCc1ccc2c(c1)OCO2,0.533
14,Clc1cccc(-c2cc3nc4c(c(N5CCN(c6cnccn6)CC5)n3n2)CCCC4)c1,-0.109
15,CCOc1ccc(-c2nnc(NC(=O)c3ccc(OCC(C)C)c(OC)c3)o2)cc1,10.4 (active)
16,CC(OC(=O)C1=COCCO1)C(=O)Nc1ccc(Oc2ccccc2)cc1 (configuration not stated),0.0205
17,O=C(O)CCC(=O)N1N=C(c2c(-c3ccccc3)c3cc(Cl)ccc3[nH]c2=O)CC1c1ccco1 (configuration not stated),-0.219
18,CCCc1cc(=O)n2[nH]c(-c3ccc(Br)cc3)cc2n1,3.04 (active)
19,O=C(CCSc1ccccc1)Nc1nccs1,0.115
